Experimental data published in PubChem BioAssay AID624125 (The Scripps Research Institute Molecular Screening Center, 2012).
Hit rate of the full screen: of about 360,000 compounds, about 2,600 (0.72%) were called active. For the sample, actives were picked, then their nearest neighbours and some compounds at random. Unmarked numbers belong to inactive results.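 Rule for the calls: active = inhibition above its plate's cutoff, the mean inhibition of sample wells plus 3 SD (cut at about 27% in these data); inactive = the rest.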

Biological target: Muscarinic acetylcholine receptor M4 (Homo sapiens) (UniProt P08173)
Experiment: CHRM4 blockers of acetylcholine calcium response – CHO cells, Fluo-8 calcium fluorescence, primary screen (AID 624125);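 note: 0% = acetylcholine EC80 with DMSO and 100% = DMSO without agonist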
Settings: CHO-hM4 cells, ACh EC80, Fluo-8 calcium fluorescence; at 3 µM; active compounds read high

Sequence of Muscarinic acetylcholine receptor M4 (Homo sapiens) (P08173 whole entry, looked up): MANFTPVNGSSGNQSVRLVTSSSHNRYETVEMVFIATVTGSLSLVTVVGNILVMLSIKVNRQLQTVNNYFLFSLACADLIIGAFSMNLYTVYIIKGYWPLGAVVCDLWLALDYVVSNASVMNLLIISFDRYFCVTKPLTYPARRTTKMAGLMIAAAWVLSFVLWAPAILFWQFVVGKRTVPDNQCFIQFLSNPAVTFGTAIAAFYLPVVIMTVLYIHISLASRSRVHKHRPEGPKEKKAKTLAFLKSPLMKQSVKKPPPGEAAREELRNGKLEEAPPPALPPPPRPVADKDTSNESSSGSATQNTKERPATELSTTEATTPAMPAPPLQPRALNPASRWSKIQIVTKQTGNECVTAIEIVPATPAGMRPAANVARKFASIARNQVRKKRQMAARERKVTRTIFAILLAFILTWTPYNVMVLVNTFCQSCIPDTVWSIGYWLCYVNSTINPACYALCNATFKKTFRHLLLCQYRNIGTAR

| SMILES | inhibition |
| --- | --- |
| CCCOCC(O)CC(CC)C(=O)NNC(=S)Nc1ccccc1 (configuration not stated) | -8.64% |
| Cc1cc(CN(C)C(=O)c2cc(COc3ccc(C)c(C)c3)on2)n[nH]1 | -2.16% |
| CCOC(=O)[C@H]1[C@H]2COc3ccccc3[C@@H]2N2C(=O)CN(Cc3ccccc3)C(=O)[C@@]12C | -1.92% |
| c1ccc2c(c1)OCC(CNc1ncnc3nc[nH]c13)O2 (configuration not stated) | 65.3% (active) |
| Cc1ccc(C)c(NC2=NCC(=O)N2c2ccc3c(c2)OCCO3)c1 | 5.91% |
| CCCCN(CCCC)CCC(O)c1cc2c(Cl)cc(Cl)cc2c2cc(C(F)(F)F)ccc12 (configuration not stated) | -6.99% |
| CC(C)Cc1cc(C(=O)Nc2cc(Br)ccc2O)no1 | -14.2% |
| CCC(C)NCCOCCOc1ccc(Br)cc1C (configuration not stated) | 6.84% |
| CC(C)c1cc(C(=O)N(C)C2CCCN(Cc3ccccc3F)C2)n(C)n1 (configuration not stated) | -12.6% |
| Cc1cccc(NC(=O)c2nc[nH]c2C(=O)NCC(=O)OCc2ccccc2)c1 | 29.3% (active) |
| Cc1cccc2cc3c(N)c(C(=O)N4CCCc5ccccc54)sc3nc12 | 26.9% (active) |
| COc1cc(-c2noc(C3CCCN(S(=O)(=O)c4cccc(Cl)c4)C3)n2)cc(OC)c1OC (configuration not stated) | 30.5% (active) |
| C=CCC(NC(=O)Cc1ccccc1)C(=O)NCCC (configuration not stated) | 0.03% |
| Cc1cc(=O)oc2cc(NC(=O)C3CC(=O)N(Cc4ccccc4)C3)ccc12 (configuration not stated) | -0.59% |
| COC(=O)c1ccc(CNC(=O)c2ccc(S(=O)(=O)N3CCCCCC3)cc2)cc1 | 5.81% |
| COC(=O)c1ccccc1NC(=O)C1CC(=O)N(c2ccc(OC)cc2)C1 (configuration not stated) | -8.44% |
| O=C(O)C(=Cc1ccccc1[N+](=O)[O-])c1ccccc1 | -15.2% |
| OC(c1ccccc1)(c1ccccc1)C1CCN(CCCOc2ccccc2)CC1 | 91.6% (active) |
| O=C(CC(NC(=O)c1ccccc1)c1ccccc1)Nc1ccc(F)c(F)c1 (configuration not stated) | -4.69% |
| O=C(O)C1CCN1C1CCCCC1 (configuration not stated) | 2.3% |
| COc1ccc(N2CC(C(=O)NCCN3C(=O)S/C(=C\c4cccnc4)C3=O)CC2=O)c(OC)c1 (configuration not stated) | -13.5% |
| C=CCNC(=S)/N=c1/ccccn1Cc1ccccc1 | 11.8% |
| COc1ccc(C(=O)OCC(=O)NCCCc2ccccc2)cc1OC | 2.28% |

| SMILES | inhibition |
| --- | --- |
| COc1ccc(C(c2nnnn2Cc2cccs2)N2CCN(c3ccccc3)CC2)cc1OC (configuration not stated) | -1.13% |
| FC(F)(F)c1cccc(-c2cc3ccccc3nc2N2CCCC2)c1 | 2.79% |
| O=C(CN1CCCCC1)N1c2ccccc2Sc2ccc(C(F)(F)F)cc21 | 97.5% (active) |
| COc1cc(/C=C(/NC(=O)c2ccccc2)C(=O)Nc2cccc(O)c2)c([N+](=O)[O-])cc1OC | -11.4% |
| COc1ccc(S(=O)(=O)/N=C2\C=C(NS(=O)(=O)c3ccccc3)C(=O)c3ccccc32)cc1 | 27.9% (active) |
| O=CNc1cc(-c2ccc(C(=O)N3CCOCC3)cc2)cn2c(-c3ccc(F)cc3)cnc12 | 0.14% |
| CCc1ccc(CN(C)C(C)C(=O)Nc2ccc(S(=O)(=O)N3CCCC3)cc2)cc1 (configuration not stated) | 26.6% (active) |
| O=C(OC1CC2CC1[C@H]1CCCCN1C2=O)N1CCOCC1 (some centres not stated) | -3.15% |
| CN(Cc1ccc(F)cc1Cl)S(=O)(=O)c1cccs1 | -1.2% |
| O=C(CN1CCc2ccccc21)NC(c1ccccc1)c1ccccc1 | -1.96% |
| CCOC(=O)N1CCN(C(=O)c2cn(C)c3ccc(S(=O)(=O)N4CCCC4)cc3c2=O)CC1 | 58.7% (active) |
| O=C(/C=C/c1ccc(Cl)cc1)Nc1ccc(S(=O)(=O)Nc2ncccn2)cc1 | 0.88% |
| CC(C)(C)C(=O)/C(C#N)=C/c1ccc(O)cc1 | 3.63% |
| CCCCSc1nc2c(c(=O)n1CC)SC(C)C2 (configuration not stated) | -22.6% |
| Cc1cc(=O)[nH]c(Nc2cccc(Br)c2)n1 | 4.17% |
| COc1ccc(S(=O)(=O)N2CCN(c3cnccn3)CC2)cc1 | 5.44% |
| CN(CCO)C(=O)c1nc[nH]c1C(=O)N(C)Cc1ccccc1 | -23.3% |
| O=C1CCCc2nn(-c3ccccc3)nc21 | 2.29% |
| CCC(=O)Nc1ccc2nc(C)n(Cc3ccccc3Cl)c(=O)c2c1 | 6.19% |
| COc1ccc(NC(=O)N(C)C[C@@H]2OCc3cn(nn3)CCCC(=O)N([C@H](C)CO)C[C@H]2C)c(OC)c1 | 8.28% |
| Cc1cc(-c2nnc(SCC(=O)Nc3ccc(F)cc3)n2N)n[nH]1 | 8.94% |
| COc1cccc(CNc2nc(NCc3cccs3)nc3ccsc23)c1 | 48.6% (active) |
| COC(CNC(=O)c1ccc2c(c1)ncn2-c1cc(C)cc(C)c1)OC | -0.94% |

| SMILES | inhibition |
| --- | --- |
| COC(=O)c1ccc(CN2CCC(CO)(Cc3ccc(OC)cc3)CC2)cc1 | 31.7% (active) |
| Cc1ccc(C(=O)N(CN2CCCC2=O)c2ccc(F)cc2)cc1 | 6.56% |
| COc1ccccc1C(CNC(=O)c1cccc(NS(=O)(=O)c2ccc(Br)cc2)c1)N(C)C (configuration not stated) | 10.7% |
| Cc1ccc2cc(C#N)c(NCCNC(=S)NCCCN3CCOCC3)nc2c1 | -4.3% |
| COc1ccc(S(=O)(=O)N(C)C[C@H]2Oc3ccc(NS(=O)(=O)c4cccs4)cc3CC(=O)N([C@H](C)CO)C[C@H]2C)cc1 | 5.37% |
| CC1(C)Cc2c(sc3nc4n(c(=N)c23)CCCCC4)CO1 | 3.83% |
| CC(c1ccccn1)N(C)C(=O)c1ccc2nc(Cc3cccc(Cl)c3)oc2c1 (configuration not stated) | 0.98% |
| Cc1nc(N)c(Br)c(C)c1Br | -2.18% |
| CCNS(=O)(=O)c1ccc(NC(=O)Nc2cccc(C(F)(F)F)c2)cc1 | 30.8% (active) |
| Cc1ccc(S(=O)(=O)N2CCCC2C(=O)OCc2nc3sc(C)c(C)c3c(=O)[nH]2)cc1 (configuration not stated) | -8.5% |
| Cc1ccc(NS(=O)(=O)c2cc3c(cc2C)NC(=O)CO3)cc1 | 2.56% |
| Fc1ccccc1CNC(=S)Nc1ccc(Cl)cc1 | 4.18% |
| COc1cccc(CNc2nc(NCc3ccccc3OC)nc3ccsc23)c1 | 13.8% |
| O=[N+]([O-])/C=C/c1ccc2c(ccn2Cc2ccccc2)c1 | 51% (active) |
| CC(C)Nc1nnc(SC(C)C(=O)N(C)C2CCCCC2)s1 (configuration not stated) | 3.18% |
| CC(C)(C)NC(=O)COc1ccc(CNc2ccc3[nH]c(=O)[nH]c3c2)cc1 | -1.92% |
| CN(CCc1ccccn1)C(=O)CCC1CCCN(Cc2ccccc2OC(F)F)C1 (configuration not stated) | 31.4% (active) |
| CCOc1cc(NC(=O)c2ccccc2C(=O)O)c(OCC)cc1NC(=O)c1ccccc1F | -12.1% |
| COc1ccc(C(=O)NC2CC(C)(C)Cc3c2cnn3-c2ccccc2)c(OC)c1 (configuration not stated) | -2.19% |
| COc1ccc(CN2CC(C(=O)NCCc3ccc(Cl)cc3)CC2=O)cc1 (configuration not stated) | -3.66% |
| OCCC1CN(Cc2ccc3nsnc3c2)CCN1C1CCCCC1 (configuration not stated) | 26.8% (active) |
| CCCCCCC(O)(CCN1CCCCC1)c1ccccc1 (configuration not stated) | 88.2% (active) |
| COc1ccc2[nH]c3c(C)c4cc[n+](C)cc4c(C)c3c2c1 | 1.89% |

| SMILES | inhibition |
| --- | --- |
| O=C(c1ccccc1)C(O)(CN1CCCCC1)c1ccccc1 (configuration not stated) | 5.71% |
| Cc1nn(CC(=O)NCC2CCCO2)c(=O)c2cc3ccccc3n12 (configuration not stated) | -2.94% |
| Nc1ccc(SCCN2C(=O)c3ccccc3C2=O)cc1 | 2.61% |
| CCN(CC)c1ccc(NC(=O)c2ccc(Cl)nc2)cc1 | 1.79% |
| Nc1c(C(=O)Nc2ccc3c(c2)OCCO3)nnn1Cc1ccccc1 | 1.65% |
| COc1ccccc1OCc1nnc(SCC(N)=O)n1-c1ccccc1 | -4.24% |
| O=C(/C=C(O)/C=C/c1ccc(O)cc1)/C=C/c1ccc(O)cc1 | 41.4% (active) |
| O=C(CNS(=O)(=O)c1ccc(Br)s1)N1CCN(C(=O)c2ccco2)CC1 | -1.1% |
| CCOC(=O)N(Cc1ccccc1)C1CC1 | 2.24% |
| CCNC(=O)C1(C)CCN(Cc2ccc(C(=O)OCC)o2)C1 (configuration not stated) | 3.23% |
| Cc1cc(OCCN2CCCC2)ccc1C(C)C | -0.72% |
| Cc1coc2c1c(C)cc1oc(=O)c(CC(=O)NCC(=O)N[C@H](C(=O)O)C(C)C)c(C)c12 | 12.9% |
| CC1CN(S(=O)(=O)c2ccccc2)C(C)CN1S(=O)(=O)c1ccccc1 (configuration not stated) | -4.76% |
| COc1ccc(C)cc1NC(=O)C(OC(=O)c1cccc(S(=O)(=O)N(C)c2ccccc2)c1)c1ccccc1 (configuration not stated) | 5.12% |
| CC(=O)N[C@@H](C)C(=O)N1CCC(n2nccc2NC(=O)CCCc2ccccc2)CC1 | -1.73% |
| CCNC(=S)N(CCN(CC)CC)Cc1cc2cc3c(cc2[nH]c1=O)OCO3 | 1.79% |
| NC(=O)C1(N2CCCC2)CCN(Cc2ccccc2)CC1 | -8.47% |
| CC(C(=O)Nc1ccc(S(=O)(=O)N2CCCC2)cc1)N(C)Cc1ccc(F)cc1 (configuration not stated) | -3.14% |
| COc1ccccc1C(=O)NCCn1cc(SCC(=O)NCc2ccco2)c2ccccc21 | 6.25% |
| O=C(NC(Cc1ccc(O)cc1)C(=O)O)/C(=C/c1ccccc1)NC(=O)c1ccccc1 (configuration not stated) | 0.71% |
| Cc1sc2ncnc(N3CCC(C(=O)Nc4ccc(F)cc4Cl)CC3)c2c1C | 46.6% (active) |
| COC(=O)c1cc(NC(=O)CN2CCN(C(C)=O)CC2)cc(C(=O)OC)c1 | 1.81% |
| Cc1ccc(S(=O)(=O)N(Cc2ccc(Cl)cc2)c2ccccc2C(=O)NCc2cccnc2)cc1 | 2.37% |
